Measurements as given in ChEMBL document CHEMBL5308504, “Tm Shift (DSF) assay results for EUbOPEN Chemogenomics Library” (2023).

Assays:
Conditions in all cases: Compound concentration 20.0 uM, Protein concentration 2.0 uM, Result type QC Liability
[1] = target: Tyrosine-protein kinase ABL1 (Homo sapiens) (UniProt P00519)
[2] = target: Cyclin-dependent kinase 2 (Homo sapiens) (UniProt P24941)
[3] = target: Casein kinase I isoform delta (Homo sapiens) (UniProt P48730)
[4] = target: Glycogen synthase kinase-3 beta (Homo sapiens) (UniProt P49841)
[5] = target: Mitogen-activated protein kinase 1 (Homo sapiens) (UniProt P28482)
[6] = target: T1, Aurora kinase A (Homo sapiens) (UniProt O14965)
T1 sequence (whole entry): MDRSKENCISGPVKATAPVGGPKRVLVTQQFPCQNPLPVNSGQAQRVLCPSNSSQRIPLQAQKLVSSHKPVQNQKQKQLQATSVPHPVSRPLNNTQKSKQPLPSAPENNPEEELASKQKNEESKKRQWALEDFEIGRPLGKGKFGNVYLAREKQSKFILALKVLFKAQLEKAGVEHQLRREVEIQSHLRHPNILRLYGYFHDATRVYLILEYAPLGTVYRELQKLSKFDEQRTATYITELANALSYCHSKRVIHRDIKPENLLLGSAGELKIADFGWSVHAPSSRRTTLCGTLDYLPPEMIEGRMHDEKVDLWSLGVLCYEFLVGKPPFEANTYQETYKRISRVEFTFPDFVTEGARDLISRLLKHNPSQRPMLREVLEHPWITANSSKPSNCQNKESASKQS

Tyrosine-protein kinase ABL1 (Homo sapiens), sequence (P00519 whole entry): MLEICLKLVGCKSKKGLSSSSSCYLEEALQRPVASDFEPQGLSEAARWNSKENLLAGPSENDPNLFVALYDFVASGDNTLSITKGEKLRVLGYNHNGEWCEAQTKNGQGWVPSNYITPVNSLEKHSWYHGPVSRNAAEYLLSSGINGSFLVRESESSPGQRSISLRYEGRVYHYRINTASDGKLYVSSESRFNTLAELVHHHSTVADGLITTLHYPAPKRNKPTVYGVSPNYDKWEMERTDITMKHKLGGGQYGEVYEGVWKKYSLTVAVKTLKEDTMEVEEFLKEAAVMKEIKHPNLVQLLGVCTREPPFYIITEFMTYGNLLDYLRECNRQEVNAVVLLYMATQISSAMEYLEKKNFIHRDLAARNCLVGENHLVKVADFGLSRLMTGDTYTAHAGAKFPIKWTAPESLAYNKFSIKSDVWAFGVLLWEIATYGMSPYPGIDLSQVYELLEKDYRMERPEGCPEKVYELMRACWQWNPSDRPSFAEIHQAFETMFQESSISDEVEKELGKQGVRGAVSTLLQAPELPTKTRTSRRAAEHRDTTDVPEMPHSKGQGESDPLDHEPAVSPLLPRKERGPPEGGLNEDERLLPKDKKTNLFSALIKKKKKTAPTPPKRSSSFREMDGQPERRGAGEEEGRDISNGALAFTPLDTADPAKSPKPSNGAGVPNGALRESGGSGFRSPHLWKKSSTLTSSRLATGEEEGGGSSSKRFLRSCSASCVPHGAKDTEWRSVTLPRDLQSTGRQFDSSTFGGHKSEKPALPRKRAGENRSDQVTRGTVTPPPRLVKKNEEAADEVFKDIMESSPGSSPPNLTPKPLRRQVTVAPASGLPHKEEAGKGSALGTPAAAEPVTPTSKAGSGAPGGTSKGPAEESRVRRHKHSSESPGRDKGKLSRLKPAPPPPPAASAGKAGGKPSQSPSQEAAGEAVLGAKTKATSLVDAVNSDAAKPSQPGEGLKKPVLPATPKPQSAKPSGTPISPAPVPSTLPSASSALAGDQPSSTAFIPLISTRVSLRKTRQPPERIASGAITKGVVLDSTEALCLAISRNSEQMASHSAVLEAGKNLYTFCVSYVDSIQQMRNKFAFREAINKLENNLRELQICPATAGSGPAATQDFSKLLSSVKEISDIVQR
Mitogen-activated protein kinase 1 (Homo sapiens), sequence (P28482 whole entry): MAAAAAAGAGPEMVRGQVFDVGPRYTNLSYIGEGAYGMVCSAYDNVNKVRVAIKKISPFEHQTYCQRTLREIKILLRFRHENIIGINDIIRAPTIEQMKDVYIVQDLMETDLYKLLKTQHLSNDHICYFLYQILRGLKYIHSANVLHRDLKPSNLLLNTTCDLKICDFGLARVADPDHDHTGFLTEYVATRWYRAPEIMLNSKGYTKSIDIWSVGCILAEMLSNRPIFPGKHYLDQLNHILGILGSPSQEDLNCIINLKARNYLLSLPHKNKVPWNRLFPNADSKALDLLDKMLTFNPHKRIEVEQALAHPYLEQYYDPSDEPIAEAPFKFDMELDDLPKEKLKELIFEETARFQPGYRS
Glycogen synthase kinase-3 beta (Homo sapiens), sequence (P49841 whole entry, looked up): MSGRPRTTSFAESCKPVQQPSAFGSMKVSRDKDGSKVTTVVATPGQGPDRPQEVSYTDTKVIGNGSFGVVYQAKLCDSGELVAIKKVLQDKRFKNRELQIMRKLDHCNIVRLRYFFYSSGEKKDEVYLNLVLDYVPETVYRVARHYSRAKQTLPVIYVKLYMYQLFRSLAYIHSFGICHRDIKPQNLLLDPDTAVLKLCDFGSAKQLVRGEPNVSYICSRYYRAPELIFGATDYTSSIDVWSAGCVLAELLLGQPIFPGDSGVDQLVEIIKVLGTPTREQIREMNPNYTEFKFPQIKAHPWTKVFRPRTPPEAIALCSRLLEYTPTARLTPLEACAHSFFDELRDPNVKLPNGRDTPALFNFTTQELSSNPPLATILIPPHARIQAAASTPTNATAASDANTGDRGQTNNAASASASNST
Casein kinase I isoform delta (Homo sapiens), sequence (P48730 whole entry, looked up, canonical isoform): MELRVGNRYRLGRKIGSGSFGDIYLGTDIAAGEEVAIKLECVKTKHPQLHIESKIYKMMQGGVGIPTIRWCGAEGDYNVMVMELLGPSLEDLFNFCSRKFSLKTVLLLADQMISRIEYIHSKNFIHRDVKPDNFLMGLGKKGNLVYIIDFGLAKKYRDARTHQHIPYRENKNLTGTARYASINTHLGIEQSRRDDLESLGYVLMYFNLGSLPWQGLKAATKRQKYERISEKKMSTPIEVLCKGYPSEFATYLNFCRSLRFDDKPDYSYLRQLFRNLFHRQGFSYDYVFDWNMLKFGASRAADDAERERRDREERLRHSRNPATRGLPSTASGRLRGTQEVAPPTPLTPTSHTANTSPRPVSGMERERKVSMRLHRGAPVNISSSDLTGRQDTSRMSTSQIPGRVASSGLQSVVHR

Compound | ΔTm [1] [°C] | ΔTm [2] [°C] | ΔTm [3] [°C] | ΔTm [4] [°C] | ΔTm [5] [°C] | ΔTm [6] [°C]
COc1ccc(S(=O)(=O)N2CCOCC2)cc1Nc1ccc2c(n1)N(C1CCOCC1)[C@H](C)C(=O)N2C | -0.18 | 0.41 | -0.08 | -0.48 | -0.88 | 0.03
Cc1cc(-c2nc(-c3ccc(OC(F)(F)F)cc3)no2)nn1Cc1ccnc(N2CCN(C3CC3)CC2)c1 | 0.32 | 0.39 | -1.88 | -5.07 | 0.34 | -3.42
CC(C)c1nc2c(c3c1[C@@H](c1ccc(C(F)(F)F)cc1)OC31CCOCC1)[C@@H](O)CC(C)(C)C2 | -0.41 | 0.52 | 0.25 | -1.28 | -0.13 | -0.38
CC1(C)C[C@@H]1C(=O)N/C(=C\CCCCSC[C@H](N)C(=O)O)C(=O)O | 0.34 | 0.8 | -0.09 | 0.21 | -0.39 | -0.41
COc1ccc(Br)cc1S(=O)(=O)NC(=O)/C=C/c1cc(Cl)ccc1Cc1ccc2ccccc2c1 | -0.6 | -1.22 | -6.17 | -2.44 | -4.21 | -3.37
CC(C)c1nc2c(c3c1[C@H](c1ccc(C(F)(F)F)cc1)OC31CCOCC1)[C@H](O)CC(C)(C)C2 | -0.1 | -0.68 | -0.53 | -1.62 | -0.14 | -0.26
COc1cc(Cl)c(C(=O)N[C@@H](CN[C@H]2CC[C@@H](N)CC2)Cc2ccc(C#N)cc2)cc1-c1ccc(CN[C@H](C)c2ccc(C)cc2)o1 | 0.33 | 0.42 | -0.07 | -0.81 | 0.33 | 0.07
CC(C)(O)CNC(=O)N1C(=O)N(c2cccc(C(F)(F)F)c2)C2=C(C(=O)CC2)[C@@H]1c1ccc(C#N)cc1 | 0.02 | 0.61 | 0.18 | -0.62 | 0.17 | -0.16
CC(=O)c1ccc2c(c1)/C(=C(/Nc1cccc(C#N)c1)c1ccc3c(c1)OCCO3)C(=O)N2 | 6.24 | 5.79 | 1.02 | 12 | 0.75 | 4.32
O=c1cc(C2CCNCC2)n2nc3cccc(Cl)c3c2[nH]1 | 0.46 | -0.11 | 0.7 | 0.46 | 0 | -0.12
COc1cc(F)ccc1-c1ncnc(Nc2cccc(C[S@](C)(=N)=O)c2)n1 | 2.58 | 3.09 | 0.27 | 10.1 | 0.36 | 3.39
CCNC1=N[C@@H]2[C@@H](O)[C@H](O)[C@@H](CO)O[C@@H]2S1 | 0.07 | 0.73 | 0.01 | -0.6 | 0.28 | -0.73
Cc1cc(=O)n(C)c2cc(N3C(=O)CC[C@H](NS(=O)(=O)CC(C)C)[C@H]3c3ccc(Cl)cc3)ccc12 | 0.08 | 0.6 | -0.11 | -0.55 | 0.38 | 0.15
O=C(Nc1ccc(-n2nc(-c3cccnc3)cc2C(F)(F)F)cn1)c1ccc(-c2ccccc2)c(F)c1 | -0.47 | -0.05 | -0.18 | -0.91 | 0.06 | 0.04
Cc1ncsc1-c1ccc(CNC(=O)[C@@H]2C[C@@H](O)CN2C(=O)[C@@H](NC(=O)CCCCNC(=O)c2ccc(-c3ccc(N4CCN(C)CC4)c(NC(=O)c4c[nH]c(=O)cc4C(F)(F)F)c3)cc2)C(C)(C)C)cc1 | -3.44 | 1.06 | 0.88 | -0.58 | -2.62 | 0.62
O=C(O)c1cc(-c2ccccc2)ccc1O | 0.56 | 0.7 | 0.85 | -0.32 | 0.04 | 0.05
CC/C(=C(\c1ccccc1)c1ccc(OCCN(C)C)cc1)c1ccccc1 | -1.51 | -1.86 | 0.3 | -1.42 | -0.3 | -2.91
N[C@@H]1CCCN(c2c(/C=C3\SC(=O)NC3=O)cccc2-c2ccccc2)C1 | -0.18 | 2.37 | 0.88 | 3.72 | 0.64 | -0.48
CCN1C(=O)N(c2c(F)c(OC)cc(OC)c2F)Cc2cnc3[nH]c(CN4CCOCC4)cc3c21 | 0.38 | 6.96 | 0.58 | -0.33 | 0.45 | 1.85
N#Cc1ccc(C#CC[C@@H](C#N)NC(=O)[C@H]2CCCCN2)cc1F | -0.48 | -0.17 | 0.45 | -0.17 | -0.62 | -0.01
FC(F)c1cncc(-c2ccc3ncc4nnc(C5=CCCOCC5)n4c3c2)c1 | 0.89 | 0.55 | 0.33 | 2.58 | 0.41 | 1.62
O=C(O)C[C@H]1CCn2c1c(Sc1ccc(Cl)cc1)c1ccc(F)cc12 | -1 | -1.1 | -0.47 | 0 | -0.38 | -0.18
CN(C)CCCNc1ccnc(Nc2cccc(Cl)c2)n1 | 2.74 | 2.3 | 0.78 | 6.75 | 0.51 | 2.26
Cc1cc(OC2CCS(=O)(=O)CC2)cc(C)c1-c1cccc(COc2ccc(CCC(=O)O)c(F)c2)c1 | -0.51 | -2.34 | 0.59 | -4.55 | -0.4 | -1.9
N#Cc1ccc(C#CC[C@@H](C#N)NC(=O)[C@@H]2CCCCN2)cc1F | -0.78 | 0.23 | 0.14 | -0.69 | 0.24 | -0.05
